From PubChem BioAssay AID1159580 (chemical genetic matrix, 2015)
Hit rate of the full screen: of about 5,500 compounds, about 2,000 (36%) were called active. Not shown: some 18% with an inconclusive outcome. The list shows a part of the results. Unmarked numbers belong to inactive results. Cut-off read from the data, not from the text of the source: active = normalized growth mostly below about 0.91 (no sharp cut-off); inconclusive = no clear call, values can overlap the other calls; inactive = mostly above about 0.92.

Assay: chemical genetic growth profiling, strain panel (AID 1159580);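 note: tested at 20 µM; growth read once vehicle control cultures reached saturation at 30 °C; 1 = growth at the plate median or of vehicle wells; lower values mean less growth of the strain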
Details: growth OD
[1] = S. cerevisiae deletion strains, locus YDL101C, strain DUN1, active compounds read low
[2] = S. cerevisiae deletion strains, locus YHR030C, strain SLT2, active compounds read low

CC(=O)c1ccc(Cl)c(NS(=O)(=O)c2cc(Cl)c(Cl)cc2Cl)c1
normalized growth (S. cerevisiae deletion strains, locus YAR019C, strain CDC15, active compounds read low): 0.906
normalized growth (S. cerevisiae deletion strains, locus YBL105C, strain PKC1, active compounds read low): 0.925
normalized growth (S. cerevisiae deletion strains, locus YBR135W, strain CKS1, active compounds read low): 0.91
normalized growth (S. cerevisiae deletion strains, locus YBR136W, strain MEC1, active compounds read low): 0.914
normalized growth (S. cerevisiae deletion strains, locus YBR160W, strain CDC28, active compounds read low): 0.886 (active)
normalized growth (S. cerevisiae deletion strains, locus YDL017W, strain CDC7, active compounds read low): 0.925
normalized growth (S. cerevisiae deletion strains, locus YDL028C, strain MPS1, active compounds read low): 0.89 (active)
normalized growth [1]: 0.95
normalized growth (S. cerevisiae deletion strains, locus YDL108W, strain KIN28, active compounds read low): 0.905
normalized growth (S. cerevisiae deletion strains, locus YDL132W, strain cdc53, active compounds read low): 0.9
normalized growth (S. cerevisiae deletion strains, locus YDL214C, strain PRR2, active compounds read low): 0.868
normalized growth (S. cerevisiae deletion strains, locus YDR052C, strain DBF4, active compounds read low): 0.933
normalized growth (S. cerevisiae deletion strains, locus YDR054C, strain cdc34, active compounds read low): 0.909
normalized growth (S. cerevisiae deletion strains, locus YDR226W, strain ADK1, active compounds read low): 0.897 (active)
normalized growth (S. cerevisiae deletion strains, locus YDR477W, strain SNF1, active compounds read low): 0.799
normalized growth (S. cerevisiae deletion strains, locus YER123W, strain YCK3, active compounds read low): 0.794
normalized growth (S. cerevisiae deletion strains, locus YER133W, strain GLC7, active compounds read low): 0.875
normalized growth (S. cerevisiae deletion strains, locus YFL009W, strain cdc4, active compounds read low): 0.881 (active)
normalized growth (S. cerevisiae deletion strains, locus YFL029C, strain CAK1, active compounds read low): 0.898
normalized growth (S. cerevisiae deletion strains, locus YFR003C, strain YPI1, active compounds read low): 0.917
normalized growth (S. cerevisiae deletion strains, locus YFR019W, strain FAB1, active compounds read low): 0.881
normalized growth (S. cerevisiae deletion strains, locus YFR028C, strain CDC14, active compounds read low): 0.895
normalized growth (S. cerevisiae deletion strains, locus YGR040W, strain KSS1, active compounds read low): 0.805
normalized growth (S. cerevisiae deletion strains, locus YGR052W, strain FMP48, active compounds read low): 0.781
normalized growth (S. cerevisiae deletion strains, locus YGR092W, strain DBF2, active compounds read low): 0.631
normalized growth [2]: 0.317 (active)
normalized growth (S. cerevisiae deletion strains, locus YHR079C, strain IRE1, active compounds read low): 0.697
normalized growth (S. cerevisiae deletion strains, locus YHR082C, strain KSP1, active compounds read low): 0.735
normalized growth (S. cerevisiae deletion strains, locus YHR205W, strain SCH9, active compounds read low): 0.801
normalized growth (S. cerevisiae deletion strains, locus YIL147C, strain SLN1, active compounds read low): 0.904
normalized growth (S. cerevisiae deletion strains, locus YJL095W, strain BCK1, active compounds read low): 0.636
normalized growth (S. cerevisiae deletion strains, locus YJL128C, strain PBS2, active compounds read low): 0.835
normalized growth (S. cerevisiae deletion strains, locus YJL157C, strain FAR1, active compounds read low): 0.877
normalized growth (S. cerevisiae deletion strains, locus YJR016C, strain ILV3, active compounds read low): 0.921
normalized growth (S. cerevisiae deletion strains, locus YJR066W, strain TOR1 (second series), active compounds read low): 0.811
normalized growth (S. cerevisiae deletion strains, locus YJR066W, strain TOR1, active compounds read low): 0.719
normalized growth (S. cerevisiae deletion strains, locus YKL048C, strain ELM1, active compounds read low): 0.843
normalized growth (S. cerevisiae deletion strains, locus YKL067W, strain YNK1, active compounds read low): 0.864
normalized growth (S. cerevisiae deletion strains, locus YKL101W, strain HSL1, active compounds read low): 0.814
normalized growth (S. cerevisiae deletion strains, locus YKL193C, strain SDS22, active compounds read low): 0.906
normalized growth (S. cerevisiae deletion strains, locus YKL203C, strain TOR2, active compounds read low): 0.905
normalized growth (S. cerevisiae deletion strains, locus YLR113W, strain HOG1, active compounds read low): 0.648 (active)
normalized growth (S. cerevisiae deletion strains, locus YLR133W, strain CKI1, active compounds read low): 0.865
normalized growth (S. cerevisiae deletion strains, locus YLR403W, strain SFP1, active compounds read low): 0.826
normalized growth (S. cerevisiae deletion strains, locus YML070W, strain DAK1, active compounds read low): 0.811
normalized growth (S. cerevisiae deletion strains, locus YMR001C, strain CDC5, active compounds read low): 0.899
normalized growth (S. cerevisiae deletion strains, locus YMR205C, strain PFK2 (second series), active compounds read low): 0.905
normalized growth (S. cerevisiae deletion strains, locus YMR277W, strain FCP1, active compounds read low): 0.885
normalized growth (S. cerevisiae deletion strains, locus YNL006W, strain LST8, active compounds read low): 0.925
normalized growth (S. cerevisiae deletion strains, locus YNL020C, strain ARK1, active compounds read low): 0.829
normalized growth (S. cerevisiae deletion strains, locus YNL161W, strain CBK1, active compounds read low): 0.921
normalized growth (S. cerevisiae deletion strains, locus YNL183C, strain NPR1, active compounds read low): 0.819
normalized growth (S. cerevisiae deletion strains, locus YNL207W, strain RIO2, active compounds read low): 0.906
normalized growth (S. cerevisiae deletion strains, locus YNL222W, strain SSU72, active compounds read low): 0.884 (active)
normalized growth (S. cerevisiae deletion strains, locus YNL307C, strain MCK1 (second series), active compounds read low): 0.786
normalized growth (S. cerevisiae deletion strains, locus YOL078W, strain AVO1, active compounds read low): 0.9
normalized growth (S. cerevisiae deletion strains, locus YOL136C, strain PFK27, active compounds read low): 0.789
normalized growth (S. cerevisiae deletion strains, locus YOR061W, strain CKA2, active compounds read low): 0.744
normalized growth (S. cerevisiae deletion strains, locus YOR119C, strain RIO1, active compounds read low): 0.832
normalized growth (S. cerevisiae deletion strains, locus YOR231W, strain MKK1, active compounds read low): 0.704
normalized growth (S. cerevisiae deletion strains, locus YOR329C, strain SCD5, active compounds read low): 0.923
normalized growth (S. cerevisiae deletion strains, locus YPL031C, strain PHO85, active compounds read low): 0.788
normalized growth (S. cerevisiae deletion strains, locus YPL153C, strain RAD53, active compounds read low): 0.768
normalized growth (S. cerevisiae deletion strains, locus YPL204W, strain HRR25, active compounds read low): 0.763
normalized growth (S. cerevisiae deletion strains, locus YPL209C, strain IPL1, active compounds read low): 0.916
normalized growth (S. cerevisiae deletion strains, locus YPL256C, strain CLN2, active compounds read low): 0.664 (active)
normalized growth (S. cerevisiae deletion strains, locus YPR025C, strain CCL1, active compounds read low): 0.912
normalized growth (S. cerevisiae deletion strains, locus YPR106W, strain ISR1, active compounds read low): 0.904
normalized growth (S. cerevisiae deletion strains, locus YPR111W, strain DBF20, active compounds read low): 0.858 (active)
normalized growth (S. cerevisiae deletion strains, strain NNK1, active compounds read low): 0.894
normalized growth (S. cerevisiae deletion strains, strain TSCII, active compounds read low): 0.898

O=C(CCc1nc(-c2ccc(Cl)cc2)no1)NNS(=O)(=O)c1cc(Cl)c(Cl)cc1Cl
normalized growth (S. cerevisiae deletion strains, locus YAL013W, strain DEP1, active compounds read low): 1.01
normalized growth (S. cerevisiae deletion strains, locus YBR229C, strain ROT2, active compounds read low): 1.01
normalized growth (S. cerevisiae deletion strains, locus YCL061C, strain MRC1, active compounds read low): 1.01
normalized growth [1]: 1.03
normalized growth (S. cerevisiae deletion strains, locus YDL134C, strain PPH21, active compounds read low): 1
normalized growth (S. cerevisiae deletion strains, locus YDR150W, strain NUM1, active compounds read low): 0.998
normalized growth (S. cerevisiae deletion strains, locus YEL061C, strain CIN8, active compounds read low): 0.961
normalized growth (S. cerevisiae deletion strains, locus YGR078C, strain PAC10, active compounds read low): 1.02
normalized growth [2]: 0.98
normalized growth (S. cerevisiae deletion strains, locus YHR087W, strain rtc3, active compounds read low): 0.958
normalized growth (S. cerevisiae deletion strains, locus YJR043C, strain POL32, active compounds read low): 0.999
normalized growth (S. cerevisiae deletion strains, locus YJR075W, strain HOC1, active compounds read low): 0.994
normalized growth (S. cerevisiae deletion strains, locus YLR039C, strain RIC1, active compounds read low): 0.971
normalized growth (S. cerevisiae deletion strains, locus YLR058C, strain SHM2 (second series), active compounds read low): 1.01
normalized growth (S. cerevisiae deletion strains, locus YLR085C, strain ARP6, active compounds read low): 1
normalized growth (S. cerevisiae deletion strains, locus YLR262C, strain YPT6, active compounds read low): 1.03
normalized growth (S. cerevisiae deletion strains, locus YML094W, strain GIM5, active compounds read low): 0.968
normalized growth (S. cerevisiae deletion strains, locus YMR219W, strain ESC1, active compounds read low): 1
normalized growth (S. cerevisiae deletion strains, locus YMR263W, strain SAP30, active compounds read low): 1.01
normalized growth (S. cerevisiae deletion strains, locus YNL153C, strain GIM3, active compounds read low): 1
normalized growth (S. cerevisiae deletion strains, locus YNL298W, strain CLA4 (second series), active compounds read low): 0.993
normalized growth (S. cerevisiae deletion strains, locus YNL322C, strain KRE1, active compounds read low): 1.02
normalized growth (S. cerevisiae deletion strains, locus YNR030W, strain Alg12, active compounds read low): 1.03
normalized growth (S. cerevisiae deletion strains, locus YOL006C, strain TOP1, active compounds read low): 1.02
normalized growth (S. cerevisiae deletion strains, locus YPL055C, strain LGE1, active compounds read low): 0.973
normalized growth (S. cerevisiae deletion strains, locus YPL241C, strain CIN2, active compounds read low): 1.04
normalized growth (S. cerevisiae deletion strains, locus YPR135W, strain CTF4, active compounds read low): 1.03
normalized growth (S. cerevisiae strains, strain wild type, active compounds read low): 1
